# Bioassay records (PubChem BioAssay)
# Compounds with a hit are over-represented: about 0.28% of the library has one in this group of screens.
# hcGAS lum: Primary biochemical luminescence assay for human cyclic GMP-AMP synthase inhibitors; actives 0.081% (n = 290,000); inhibition, % at 12.5 µM; recombinant h-cGAS, ATP depletion, Kinase-Glo luminescence;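 note: 0% = vehicle reaction and 100% = reaction without DNA for no activity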
# Target sequence (Q8N884 whole entry, looked up): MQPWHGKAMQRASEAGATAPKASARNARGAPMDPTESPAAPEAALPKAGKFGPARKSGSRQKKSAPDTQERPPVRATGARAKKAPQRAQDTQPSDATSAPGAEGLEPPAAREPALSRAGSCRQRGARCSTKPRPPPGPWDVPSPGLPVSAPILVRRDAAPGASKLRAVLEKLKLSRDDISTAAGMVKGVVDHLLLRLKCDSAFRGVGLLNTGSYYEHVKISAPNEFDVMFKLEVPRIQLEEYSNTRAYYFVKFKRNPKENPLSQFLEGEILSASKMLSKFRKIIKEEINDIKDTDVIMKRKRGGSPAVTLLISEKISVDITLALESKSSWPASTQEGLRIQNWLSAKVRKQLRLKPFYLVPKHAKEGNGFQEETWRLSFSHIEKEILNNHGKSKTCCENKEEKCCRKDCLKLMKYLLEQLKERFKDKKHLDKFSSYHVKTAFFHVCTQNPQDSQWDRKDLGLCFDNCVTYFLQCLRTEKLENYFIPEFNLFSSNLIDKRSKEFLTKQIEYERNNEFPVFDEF
# NPYLR7 agonist: agonists of mosquito NPYLR7 receptor, primary screen, cell-based, Aedes aegypti, calcium fluorescence, mosquito biting behavior; Aedes aegypti neuropeptide Y-like receptor 7 (NPYLR7); activation, % at 10 µM; actives 0.15% (n = 270,000); AID 1259423, 2018; HEK293T NPYLR7/Galpha15, GCaMP6s calcium fluorescence; in the data active = activation above about 40%;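 note: 0% = vehicle and 100% = reference agonist at the receptor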
# mcGAS inh: cyclic GMP-AMP synthase inhibitors, mouse, primary biochemical chemiluminescence | recombinant cGAS, Kinase-Glo ATP depletion luminescence | inhibition, % at 12.5 µM | actives 0.15% (n = 160,000);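 note: 0% = negative control wells and 100% = reference inhibitor with no enzyme activity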
# Numbers without * were called inactive; . = no result given. Cut-off read from the data, not from the text of the source, unless noted: active = inhibition above about 40%; inactive = the rest.
SMILES,hcGAS lum,NPYLR7 agonist,mcGAS inh
COCC(=O)N1CCc2[nH]c3c(Cl)cc(Cl)cc3c2C1,48.2*,1.4,95.8*
Nc1ccc2c3c(cccc13)C(=O)N(c1ccccc1)C2=O,-1.2,75.8*,.
CCN(CC)c1ccc(NC(=O)c2ccc(Cn3cncn3)cc2)cn1,-1.4,20.5,.
COc1cccc(N2C(=O)/C(=C/c3ccc(C)o3)NC2=S)c1,-4.6,2.6,.
COC(=O)c1ccc(/C=C2/SC(=S)N(C(C(=O)O)C(C)C)C2=O)cc1 (stereo unspecified),-2.5,-1.9,-6.7
OC(COCc1ccco1)CN(Cc1cccc(Cl)c1)CC1CC(c2ccccc2F)=NO1 (stereo unspecified),-3.9,-2.5,-5.0
COc1ccc(-c2noc(CSCc3ccc(Cl)cc3)n2)c(OC)c1,0.7,-1.3,.
COc1cccc(C(=O)Oc2ccc3c(c2)O/C(=C\c2ccc(C)o2)C3=O)c1,-0.1,-5.6,-0.6
Cc1ccc(CN(CCc2ccccc2)C(=O)CN(C(=O)c2ccc(Cl)cc2)C2CCCCC2)o1,6.2,10.9,2.3
O=c1cc(-c2ccccc2)oc2c(O)c(O)ccc12,71.5*,-1.4,.
COCCN(Cc1c(-c2ccccc2)noc1N(C)C1CCCCC1)C(=O)Cc1ccccc1,-3.6,7.7,-6.8
CCOc1ccc(-n2ccnc(SCC(=O)c3ccc(OC)cc3)c2=O)cc1,3.8,-21.8,2.9
CCOC(=O)c1sc(NC(=O)CSc2nnc3ccccn23)c(C(=O)OCC)c1C,-6.2,-1.7,-3.0
Cc1ccc(C=C(C#N)S(=O)(=O)c2ccc(Br)cc2)o1,-6.3,4.7,.
COc1ccc([N+](=O)[O-])cc1NC(=O)C1CCCC1,-9.9,-0.9,-0.8
O=C(Cc1cccs1)OCc1cc(=O)n2cc(Br)ccc2n1,6.2,0.2,.
CN(Cc1ccccc1OC1CCCC1)CC1(CO)CCOCC1,-9.7,.,-4.8
Cc1ccc(C)c(S(=O)(=O)Nc2ccc(Nc3ccc(-n4cccn4)nn3)cc2)c1,-6.3,-5.1,-9.9
CCOc1cc(C=C(C#N)S(C)(=O)=O)ccc1OC,-5.3,6.2,-5.1
CCOC(=O)N1CCN(/C=C(\C#N)c2nc3ccccc3s2)CC1,1.3,-9.5,-1.1
N#CCN(CC(=O)Nc1sccc1C(N)=O)C1CCCC1,-0.9,1.4,.
CC1N(C)c2ccc(C=Cc3cc[n+](C)cc3)cc2C1(C)C (stereo unspecified),-16.3,66.7*,.
O=[N+]([O-])c1cc(S(=O)(=O)Nc2cc(Cl)ccc2F)ccc1F,-2.5,40.2*,.
CN1CCN(C(CNS(=O)(=O)c2ccc(F)cc2)c2ccsc2)CC1 (stereo unspecified),-2.1,21.2,-5.1
CCCc1nn2c(N)c(C=C3C=C(Cl)C(=O)C(Cl)=C3)c(=O)nc2s1,25.2,51.3*,52.5*
SMILES,hcGAS lum,NPYLR7 agonist,mcGAS inh
COc1ccc2c(c1)OCC(C=C(C#N)S(=O)(=O)c1ccc(Br)cc1)=C2,-6.5,93.1*,.
O=c1oc(C=Cc2ccco2)nc2sc3c(c12)CCCC3,-7.9,-1.9,.
N#CCCNN=Cc1cc(I)c(O)c(I)c1,54.7*,-1.0,99.0*
COc1ccccc1CCNC(=O)c1ccccc1N1CCC(NC(=O)Nc2ccc(C)cc2)CC1,-3.4,1.7,-2.7
CCOC(=O)NC(=O)CN1CCN(c2cccc(Cl)c2)CC1,-10.1,-6.1,.
CCOc1ccc(/C=C2N=C(/C=C/c3ccc(C)cc3)OC\2=O)cc1,-2.2,0.2,.
N#C/C(=C/c1ccc(N2CCCCC2)cc1F)c1ccc(C(=O)O)cc1,-0.4,-1.3,-4.9
CC(C)CN(CC(=O)N(Cc1ccc(F)cc1)Cc1ccco1)Cc1ccc([N+](=O)[O-])cc1,-9.0,15.3,-5.7
C=CCNC(=O)c1ccccc1N1CCC(NC(=O)COC)CC1,-7.4,-0.7,54.5*
COc1cccc2c1C(=O)c1c(O)c3c(c(O)c1C2=O)C[C@@](O)(C(=O)CO)C[C@@H]3O[C@H]1C[C@H](N)[C@@H](O)[C@H](C)O1,47.7*,-3.4,.
Cc1cc(NC(=O)CSc2nc3c(-c4ccccc4)c(C)nn3c(=O)[nH]2)no1,46.4*,9.1,-3.1
CS(=O)(=O)/C(C#N)=C/c1cnc2ccc(Br)cn12,88.5*,0.7,-7.2
O=C(N1CCN(CCn2cccn2)CC1)C1(c2ccccc2)CCOCC1,-10.0,-2.0,.
Cc1ccsc1CN(Cc1cccc(C(F)(F)F)c1)Cc1nc(C(=O)NCCN(C)C)co1,-4.3,22.4,-5.5
CCCN(C(=O)Nc1ccccc1F)C1CCS(=O)(=O)C1 (stereo unspecified),-4.8,5.0,-5.1
Cc1cc2nc3c(=O)[nH]c(=O)nc-3n(CC(O)C(O)C(O)CO)c2cc1C (stereo unspecified),0.2,172.5*,.
O=C1/C(=C/c2csnn2)COc2c1ccc(Cl)c2Cl,-6.6,-2.2,.
O=C(NCc1ccccn1)C1COC2(CCN(C(=O)c3ccc(Cl)cc3)CC2)N1C(=O)c1ccco1 (stereo unspecified),-5.2,1.3,-4.1
